Results from ChEMBL document CHEMBL3988442, “University of Dundee, Small-Polar-MMV Screening Library” (2021).
The whole screen tested about 48,000 compounds, of which about 13,000 (27%) showed an effect of 50% or more. The list shows a part of the results.

Each molecule was assayed on Wolbachia pipientis (assay: Anti-Wolbachia Cell-Based Screen). Conditions: 5 µM.
Assay type: functional
Set-up: scale not given: in the data most compounds retested in dose-response had high values

Compared with CC(NC(=O)NCc1cccc(N2CCCC2=O)c1)c1ccccc1 (configuration not stated), CNc1nc(CNC(=O)Nc2ccccc2OC(C)C)cs1 is lower in “Percent Effect” value: 10.19% for the first, -5.433% for the second.

Going from CC(=O)N[C@@H]1CN(c2nc(C(N)=O)cs2)C[C@H]1c1ccc(C)o1 to Cc1nc(C)c(CC(=O)N2C[C@@H](C(=O)O)[C@H](c3ccccc3C)C2)s1, the “Percent Effect” value falls from 3.94% to -4.112%.

Going from CC(C)c1cc(N2CCN(c3ccc(O)cc3)CC2)n2nccc2n1 to COc1cccc2ccc(CN3CCN(c4cccnc4)CC3)nc12, the “Percent Effect” value rises from -10.08% to 1.116%.

First: Cc1nc(C)n(CC2CCCCN2CC(=O)NC2CCOCC2)n1 (configuration not stated)
Second: CCC(CNC(=O)Cc1c(C)noc1C)N1CCCC1 (configuration not stated)
The “Percent Effect” value of the first is lower: -3.575% for the first, 6.109% for the second.

First: Cc1ncc2c(n1)CCN(C(=O)Cc1c(C)noc1C)C2
Second: Cc1noc(C)c1CC(=O)N1CCC(c2ccn3nccc3n2)CC1
The “Percent Effect” value of the first is lower: -7.344% for the first, 116.9% for the second.

Compared with COC1CCN(C(=O)CCc2c(C)nc3ccnn3c2C)CC1, Cc1nc(C)c(CC(=O)N2CCC(c3ccn4nccc4n3)CC2)s1 is higher in “Percent Effect” value: 2.453% for the first, 148.4% for the second.

First: Cc1nc(CC(=O)N2CCN(c3ccc(N(C)C)cc3)CC2)cs1
Second: Cc1nc(CC(=O)N2CCC(c3ccn4nccc4n3)CC2)cs1
The “Percent Effect” value of the first is lower: -7.561% for the first, 100.2% for the second.

Compared with CCC[C@@H]1CN(C(=O)Cc2sc(C)nc2C)C[C@H]1C(=O)O, CCC[C@H]1CN(c2nccc(NCC)n2)C[C@@H]1NS(=O)(=O)N(C)C is higher in “Percent Effect” value: 9.333% for the first, 9.452% for the second.

Compared with Cc1nc(CC(=O)N2CCC(Nc3cccnn3)CC2)cs1, CCn1cnnc1C1CCN(C(=O)c2cccc(C)c2C)CC1 is higher in “Percent Effect” value: 10.36% for the first, 94.12% for the second.

First: O=C(NC[C@H]1OC[C@@H](NC2CCC2)[C@@H]1O)Nc1ccccc1
Second: CCn1cnnc1C1CCN(C(=O)COCCc2ccccc2)CC1
The “Percent Effect” value of the first is higher: 27.93% for the first, 1.598% for the second.

First: COCCCN(C)S(=O)(=O)c1ccc(C(F)(F)F)cc1C#N
Second: CCN(CC(C)C#N)C(=O)CSc1ccc(C(F)(F)F)cn1 (configuration not stated)
The “Percent Effect” value of the first is higher: 0.354% for the first, -16% for the second.

Going from Cc1cc(CC(C)Nc2ncnc3cccc(F)c23)[nH]n1 (configuration not stated) to CCOc1cc(CNc2nnn(C)n2)ccc1OCc1ccc(Cl)cc1, the “Percent Effect” value rises from -16.45% to 121.9%.

First: CCN(CC(C)C#N)C(=O)CNc1ccc(C(N)=O)c(C)c1 (configuration not stated)
Second: CCN(CC(C)C#N)C(=O)CNc1ccc(F)c(C)c1 (configuration not stated)
The “Percent Effect” value of the first is lower: 94.3% for the first, 98.55% for the second.

Compared with CCN(CC(C)C#N)C(=O)CNc1cc(Cl)ccc1C(N)=O (configuration not stated), CCN(C(=O)CNc1cc(C)c(F)cc1C(N)=O)C1CC1 is lower in “Percent Effect” value: 109.4% for the first, -0.2217% for the second.

Compared with Cc1cc(NCC(=O)N(C)C)c(C(N)=O)cc1F, CCN(CC)C(=O)Nc1ccc(C(=O)N(C)C)c(C)c1 is lower in “Percent Effect” value: 4.75% for the first, -2.57% for the second.

Going from Cc1cc(NC(=O)N(CCC#N)CCCN(C)C)ccc1F to Cc1cc(NCC(C)C)ccc1C(=O)N(C)C, the “Percent Effect” value falls from -0.7911% to -5.944%.

First: CNC(=O)N1CCC2(CC1)CN(C(C)C)Cc1cc(F)ccc12.Cl
Second: CCN1CC2(CCC1=O)CCN(C(=O)c1ccc(Cl)cc1O)CC2
The “Percent Effect” value of the first is higher: -6.692% for the first, -7.361% for the second.

Compared with CCn1c(CN(C)C)nnc1C1CCN(Cc2ccc(Cl)cc2)CC1, CCc1ccc(C(=O)N2CCC(c3nncn3CC)CC2)o1 is higher in “Percent Effect” value: -12.39% for the first, 130.6% for the second.

Compared with Cc1noc(C)c1C(C)NC(=O)N1CCN(c2cccs2)CC1 (configuration not stated), Cc1noc(C)c1C(C)NC(=O)N1CCCN(C(=O)c2ccsc2)CC1 (configuration not stated) is higher in “Percent Effect” value: 5.123% for the first, 6.672% for the second.

First: Cc1noc(C)c1C(=O)N1CCSc2ccc(Cl)cc21
Second: Cc1noc(C)c1C(=O)N1CCCN(C)c2ccc(Cl)cc21
The “Percent Effect” value of the first is higher: 93.15% for the first, 90.03% for the second.

Compared with Cc1noc(C)c1CC(=O)N1CCCN(C)c2ccc(Cl)cc21, Cc1noc(C)c1C(C)C(=O)N1CCCN(C)c2ccc(Cl)cc21 (configuration not stated) is higher in “Percent Effect” value: 108.2% for the first, 111.8% for the second.

Compared with CN1CCCN(S(=O)(=O)c2cn(C)cn2)c2cc(Cl)ccc21, Cn1cc(S(=O)(=O)NC(=O)C2(c3cccc(Cl)c3)CC2)cn1 is higher in “Percent Effect” value: -2.244% for the first, 9.889% for the second.

First: Cc1noc(C)c1CN(C)C(=O)CCOc1ccc(Cl)cc1
Second: CC(=O)c1cccc(OCCCC(=O)N(C)Cc2cscn2)c1
The “Percent Effect” value of the first is higher: 13.27% for the first, 4.484% for the second.

First: Cc1nc(CN2CCN(C(=O)c3c(C)noc3C)CC2)cs1
Second: Cc1noc(C)c1C(=O)N1CC[C@H]2C[C@@H](c3nccs3)O[C@@H]2C1
The “Percent Effect” value of the first is lower: -5.34% for the first, -4.112% for the second.

Compared with O=c1[nH]nc(CNc2cncc(Br)c2)[nH]1, Cc1nnc(NCc2ccc(Cl)cc2)o1 is lower in “Percent Effect” value: -1.101% for the first, -6.045% for the second.

Compared with Cc1ccccc1CN(CCO)Cc1ncc[nH]1, CN(Cc1ncc[nH]1)CC1CCOc2ccccc2C1 (configuration not stated) is higher in “Percent Effect” value: -0.936% for the first, 5.15% for the second.

Compared with CC1(C)CC(N(Cc2ccccc2)Cc2ncc[nH]2)CC(C)(C)N1.O=C(O)CC(O)(CC(=O)O)C(=O)O, Cc1ccc(CN(Cc2ncc[nH]2)C2CC(C)(C)NC(C)(C)C2)o1.O=C(O)CC(O)(CC(=O)O)C(=O)O is higher in “Percent Effect” value: 109.1% for the first, 124% for the second.

First: Cc1ccc(CN(Cc2ccncc2)C2CC(C)(C)NC(C)(C)C2)o1.O=C(O)CC(O)(CC(=O)O)C(=O)O
Second: Cc1cccc(CN(Cc2ccc(C)o2)C2CC(C)(C)NC(C)(C)C2)n1.O=C(O)CC(O)(CC(=O)O)C(=O)O
The “Percent Effect” value of the first is higher: 117.7% for the first, -13.89% for the second.

First: Cc1ccc(CN2CC[C@@H](NS(C)(=O)=O)[C@@H]2Cc2ccncc2)o1.O=C(O)C(F)(F)F.O=C(O)C(F)(F)F
Second: c1ccc(OCc2ccncc2)c(CNC2CCc3ncnn3C2)c1 (configuration not stated)
The “Percent Effect” value of the first is higher: 0.02145% for the first, -0.3287% for the second.

First: CCN(CC)C(=O)[C@@H]1C[C@@H](NC(=O)c2ccoc2)CN1C
Second: CC[C@@]1(O)CCN(C(=O)c2ccc(-n3cnnc3)cc2)C[C@H]1O
The “Percent Effect” value of the first is lower: 5.596% for the first, 5.833% for the second.

Compared with CN(Cc1ncc[nH]1)CC(c1cccs1)N1CCOCC1 (configuration not stated), COc1cccc(CC(=O)N2CCc3ncnc(C)c3CC2)c1 is lower in “Percent Effect” value: -1.486% for the first, -6.07% for the second.

First: Cc1nc(NC(=O)NC2CC(=O)N(C)C2)nn1C(C)C (configuration not stated)
Second: CCn1c(C)cc(C(=O)N2CCCC(c3nc(C)no3)C2)c1C (configuration not stated)
The “Percent Effect” value of the first is lower: -15.27% for the first, 12.03% for the second.

First: CCNc1ccnc(N2Cc3cnn(Cc4ccc(F)cc4)c3C2)n1
Second: CCn1nnc(NCc2ccccc2OCc2ccc(Cl)cc2)n1
The “Percent Effect” value of the first is lower: -10.41% for the first, 122% for the second.

First: Cn1nnc(NCc2ccccc2OCc2ccc(Cl)cc2)n1
Second: CCCn1nnc(NCc2ccccc2OCc2ccc(Cl)cc2)n1
The “Percent Effect” value of the first is higher: 119% for the first, 104.8% for the second.

First: Cc1cnn(CCNCc2ccccc2OCc2cccnc2)c1
Second: CCOc1ccc(Cl)cc1CNCCCn1ccnc1
The “Percent Effect” value of the first is higher: -3.699% for the first, -4.437% for the second.

Compared with CCOc1ccc(CNCCCn2ccnc2)cc1Br, CCOCc1ccccc1CNc1ccc2nncn2n1 is lower in “Percent Effect” value: 7.125% for the first, -4.273% for the second.

Compared with COc1ccc(-c2cn3c(n2)CO[C@@H](CNCc2ccccn2)C3)cc1, Cn1nnc(NCc2ccc(OCc3ccc(Cl)cc3)cc2)n1 is higher in “Percent Effect” value: -5.771% for the first, 101.9% for the second.

Going from CC(C)OCCN1CCc2cncnc2C1 to COc1cc(Br)c(CNC(C)c2nnc3n2CCC3)cc1OC (configuration not stated), the “Percent Effect” value rises from -3.318% to 2.226%.

Compared with CC(NCc1ccc(OCC(N)=O)cc1)c1ccc(Cl)cc1.Cl (configuration not stated), Cc1[nH]ncc1CCCNC(=O)Nc1ccc(C#N)cc1 is lower in “Percent Effect” value: -2.794% for the first, -18.53% for the second.

Compared with CCc1ccc(C(=O)N2CC[C@](C)(O)[C@H](C)C2)[nH]1, CCSc1ccc(C(=O)N2CC[C@](C)(O)[C@H](C)C2)s1 is higher in “Percent Effect” value: -16.61% for the first, 109.4% for the second.

Compared with CCn1nc(CC(C)C)cc1C(=O)N1CCC2(CC1)[C@H](O)C[C@@H]2O, CCSc1ccc(C(=O)N2CCC3(CC2)[C@H](O)C[C@@H]3O)s1 is higher in “Percent Effect” value: -14.19% for the first, 100.2% for the second.

First: Cc1cc2cccc(C(=O)N3CC[C@](C)(O)[C@H](C)C3)c2o1
Second: CCSc1ccc(C(=O)N2CC[C@](O)(CC)[C@H](O)C2)s1
The “Percent Effect” value of the first is lower: 15.88% for the first, 107.9% for the second.

First: CC[C@@]1(O)CCN(C(=O)c2ccsc2)C[C@H]1O
Second: CO[C@H]1C[C@@H](O)C12CCN(C(=O)CCSCc1ccc(F)cc1)CC2
The “Percent Effect” value of the first is lower: -12.48% for the first, 11.02% for the second.

Compared with CCSc1ccc(C(=O)N2CCC3(CCC(=O)N(C)C3)CC2)s1, CCc1ccc(C(=O)N2CCC3(CCC(=O)N(CCN(C)C)C3)CC2)[nH]1 is lower in “Percent Effect” value: 103.4% for the first, -7.538% for the second.

Going from COc1ccccc1N1CCN(C(=O)c2ccoc2)CC1 to CNS(=O)(=O)c1ccccc1N1CCN(C(=O)C(C)C)CC1, the “Percent Effect” value falls from 4.438% to -15.34%.

Compared with CNC(=O)Cc1noc(-c2cc3c(s2)CCCCCC3)n1, CCn1cnnc1C1CCN(C(=O)c2ccc(Cl)s2)CC1 is higher in “Percent Effect” value: -5.82% for the first, 1.567% for the second.

Compared with CCn1cnnc1C1CCN(C(=O)c2cc(C)n(CC)c2C)CC1, CCn1cnnc1C1CCN(C(=O)c2c(C)oc(C)c2C)CC1 is higher in “Percent Effect” value: 80.75% for the first, 107.2% for the second.

Going from CCn1cnnc1C1CCN(C(=O)c2ccoc2C)CC1 to CCn1cnnc1C1CCN(C(=O)c2ccccc2F)CC1, the “Percent Effect” value falls from 104.9% to 104.8%.

First: CCCS(=O)(=O)N1CCC2(CC1)COCCN(C(C)=O)C2
Second: CCOCCn1nc(C)cc1C(=O)N1CC[C@@](O)(COC)C(C)(C)C1
The “Percent Effect” value of the first is lower: -12.8% for the first, 0.9121% for the second.

Compared with NCCC1CN(c2nc(-c3ccccc3)nc3c2CCNC3)CCO1 (configuration not stated), CCn1cnnc1C1CCN(C(=O)c2ccc3ccccc3n2)CC1 is higher in “Percent Effect” value: -13.03% for the first, 136.7% for the second.

Going from CCn1cnnc1C1CCN(C(=O)C(OC)c2ccccc2)CC1 (configuration not stated) to CCSCCC(C)N(C)C(=O)c1cc(C)no1 (configuration not stated), the “Percent Effect” value falls from -2.664% to -5.306%.
